According to publication PMC5700166:

Tests used:
[1] = molecular target: T1, GST-Nv-NF-kB (Ser allele) (Nematostella vectensis, UniProt A7UNT2 2-411); assay: protein-binding microarray (PBM); PBM: ~300 nM protein, 6 mM HEPES pH 7.8, 80 mM KCl, 0.5 mM EDTA, 0.5 mM EGTA, 6% glycerol, 35 ng/ul poly-dIdC, 1% milk, 1 h, room temperature; Ap Aiptasia and Nv Nematostella (sea anemones) / Co Capsaspora / Aq Amphimedon (sponge) / Dm Drosophila / Hu human; RHD is the Rel homology domain; high values mean tight binding; settings: dsDNA, one strand shown
T1 sequence: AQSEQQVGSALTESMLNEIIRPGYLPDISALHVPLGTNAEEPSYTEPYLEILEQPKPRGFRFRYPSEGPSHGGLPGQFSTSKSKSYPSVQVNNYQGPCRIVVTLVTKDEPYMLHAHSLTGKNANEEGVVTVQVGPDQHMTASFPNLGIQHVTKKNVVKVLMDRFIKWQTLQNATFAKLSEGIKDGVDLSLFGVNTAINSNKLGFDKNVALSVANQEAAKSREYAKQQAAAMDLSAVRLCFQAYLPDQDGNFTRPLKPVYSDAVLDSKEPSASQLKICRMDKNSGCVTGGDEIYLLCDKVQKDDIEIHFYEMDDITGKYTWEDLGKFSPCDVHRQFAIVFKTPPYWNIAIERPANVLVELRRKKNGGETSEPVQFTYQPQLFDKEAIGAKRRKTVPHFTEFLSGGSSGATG

GST-Hu-p50 = GST-Hu-p50 (Homo sapiens, UniProt P19838 7-356); assay: as above; settings: dsDNA, one strand shown
Sequence of GST-Hu-p50 (P19838 7-356): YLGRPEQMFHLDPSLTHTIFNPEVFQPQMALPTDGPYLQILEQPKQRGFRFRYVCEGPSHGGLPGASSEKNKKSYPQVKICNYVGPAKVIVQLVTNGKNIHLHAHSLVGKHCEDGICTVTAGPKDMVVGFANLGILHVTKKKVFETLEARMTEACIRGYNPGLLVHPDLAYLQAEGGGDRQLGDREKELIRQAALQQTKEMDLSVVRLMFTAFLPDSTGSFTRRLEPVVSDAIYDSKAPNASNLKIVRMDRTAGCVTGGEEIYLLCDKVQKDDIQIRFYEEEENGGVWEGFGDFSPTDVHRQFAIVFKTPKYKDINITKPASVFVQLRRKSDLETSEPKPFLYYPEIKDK

Sequence	binding signal [1] [z-score]	binding signal (GST-Hu-p50) [z-score]
CCGATTAACATCAGGGGCTGTACTGATGTTAATCGGGTCTTGATTCGCTTGACGCTGCTG	2.32	3.36
CCGATTAACATCAAACAAACCCCTGATGTTAATCGGGTCTTGATTCGCTTGACGCTGCTG	2.48	3.95
CCGATTAACATCAGGGACTTACCTGATGTTAATCGGGTCTTGATTCGCTTGACGCTGCTG	5.49	4.61
CCGATTAACATCAGGGGAGTAAATGATGTTAATCGGGTCTTGATTCGCTTGACGCTGCTG	3.92	2.72
CCGATTAACATCAGAAAATTACCTGATGTTAATCGGGTCTTGATTCGCTTGACGCTGCTG	5.7	4.34
CCGATTAACATCAGGGATTTCTATGATGTTAATCGGGTCTTGATTCGCTTGACGCTGCTG	3.11	3.37
CCGATTAACATCAGGGAAGCACCTGATGTTAATCGGGTCTTGATTCGCTTGACGCTGCTG	3.97	5.24
CCGATTAACATCAGGGGGGGTGATGATGTTAATCGGGTCTTGATTCGCTTGACGCTGCTG	3.98	4.13
CCGATTAACATCAATTTCCCATATGATGTTAATCGGGTCTTGATTCGCTTGACGCTGCTG	3.63	3.09
CCGATTAACATCAGGGAGATTTATGATGTTAATCGGGTCTTGATTCGCTTGACGCTGCTG	4.27	4.86
CCGATTAACATCAACAAAGTCCCTGATGTTAATCGGGTCTTGATTCGCTTGACGCTGCTG	6.52	4.3
CCGATTAACATCAAATAAATCCCTGATGTTAATCGGGTCTTGATTCGCTTGACGCTGCTG	3.53	3.29
CCGATTAACATCAGGGGTTCCACTGATGTTAATCGGGTCTTGATTCGCTTGACGCTGCTG	1.62	2.51
CCGATTAACATCAGGCGATTCCCTGATGTTAATCGGGTCTTGATTCGCTTGACGCTGCTG	2.44	1.92
CCGATTAACATCAGGGACAACCCTGATGTTAATCGGGTCTTGATTCGCTTGACGCTGCTG	3.39	2.91
CCGATTAACATCACTAATTTCCCTGATGTTAATCGGGTCTTGATTCGCTTGACGCTGCTG	6.51	3.94
CCGATTAACATCAATTTACCCACTGATGTTAATCGGGTCTTGATTCGCTTGACGCTGCTG	2.27	2.06
CCGATTAACATCAAGGGAGTACCTGATGTTAATCGGGTCTTGATTCGCTTGACGCTGCTG	4.41	2.56
CCGATTAACATCACCAGTTTCCCTGATGTTAATCGGGTCTTGATTCGCTTGACGCTGCTG	4.89	2.39
CCGATTAACATCAAATGACCCCCTGATGTTAATCGGGTCTTGATTCGCTTGACGCTGCTG	2.69	2.89
CCGATTAACATCAGGGGTTTAACTGATGTTAATCGGGTCTTGATTCGCTTGACGCTGCTG	1.69	3.05
CCGATTAACATCAGGAGAATCCCTGATGTTAATCGGGTCTTGATTCGCTTGACGCTGCTG	1.07	1.64
CCGATTAACATCAGGGACAAAAATGATGTTAATCGGGTCTTGATTCGCTTGACGCTGCTG	3.37	2.61
CCGATTAACATCAAGTACCCCCATGATGTTAATCGGGTCTTGATTCGCTTGACGCTGCTG	3.01	2.36
CCGATTAACATCAGGGAACAACCTGATGTTAATCGGGTCTTGATTCGCTTGACGCTGCTG	1.65	2.25

Sequence	binding signal [1] [z-score]	binding signal (GST-Hu-p50) [z-score]
CCGATTAACATCACATTATCCCCTGATGTTAATCGGGTCTTGATTCGCTTGACGCTGCTG	6.4	3.94
CCGATTAACATCAGGGAATTGTATGATGTTAATCGGGTCTTGATTCGCTTGACGCTGCTG	4.84	3.41
CCGATTAACATCAGGCAAGTCCCTGATGTTAATCGGGTCTTGATTCGCTTGACGCTGCTG	3.07	3.44
CCGATTAACATCAGGACGTTCCCTGATGTTAATCGGGTCTTGATTCGCTTGACGCTGCTG	1.14	1.71
CCGATTAACATCAAGGAAAACCCTGATGTTAATCGGGTCTTGATTCGCTTGACGCTGCTG	1.6	2.22
CCGATTAACATCAGGGAACCCCATGATGTTAATCGGGTCTTGATTCGCTTGACGCTGCTG	1.33	2.54
CCGATTAACATCAAACACCCCCCTGATGTTAATCGGGTCTTGATTCGCTTGACGCTGCTG	4.8	4.57
CCGATTAACATCAGGGGGGGCACTGATGTTAATCGGGTCTTGATTCGCTTGACGCTGCTG	3.3	3.87
CCGATTAACATCAGAACATTCCCTGATGTTAATCGGGTCTTGATTCGCTTGACGCTGCTG	3.49	3.65
CCGATTAACATCACCCCTCCCCATGATGTTAATCGGGTCTTGATTCGCTTGACGCTGCTG	3.22	3.16
CCGATTAACATCAACATGGGAATTGATGTTAATCGGGTCTTGATTCGCTTGACGCTGCTG	1.75	1.37
CCGATTAACATCAATGGGAAAATTGATGTTAATCGGGTCTTGATTCGCTTGACGCTGCTG	5.32	3.49
CCGATTAACATCAGGGCAGTACCTGATGTTAATCGGGTCTTGATTCGCTTGACGCTGCTG	2.24	2.22
CCGATTAACATCACGTAAACCCCTGATGTTAATCGGGTCTTGATTCGCTTGACGCTGCTG	2.13	3.75
CCGATTAACATCACAACACCCCCTGATGTTAATCGGGTCTTGATTCGCTTGACGCTGCTG	5.01	4.62
CCGATTAACATCAGGACTTCCCATGATGTTAATCGGGTCTTGATTCGCTTGACGCTGCTG	1.03	1.76
CCGATTAACATCAGGGATAACCCTGATGTTAATCGGGTCTTGATTCGCTTGACGCTGCTG	1.1	2.62
CCGATTAACATCAGGGCATACCCTGATGTTAATCGGGTCTTGATTCGCTTGACGCTGCTG	1.31	1.86
CCGATTAACATCAAAAATTCCGGTGATGTTAATCGGGTCTTGATTCGCTTGACGCTGCTG	1.4	3.12
CCGATTAACATCAGGGGGTCTACTGATGTTAATCGGGTCTTGATTCGCTTGACGCTGCTG	2.55	3.36
CCGATTAACATCAGGGATTTCCATGATGTTAATCGGGTCTTGATTCGCTTGACGCTGCTG	2.71	3.25
CCGATTAACATCAAAAACACCCCTGATGTTAATCGGGTCTTGATTCGCTTGACGCTGCTG	3.89	4.99
CCGATTAACATCACGCAATTCCCTGATGTTAATCGGGTCTTGATTCGCTTGACGCTGCTG	4.54	2.87
CCGATTAACATCAAGGGTTTTCCTGATGTTAATCGGGTCTTGATTCGCTTGACGCTGCTG	2.41	2.92
CCGATTAACATCAGAGTCCCCCCTGATGTTAATCGGGTCTTGATTCGCTTGACGCTGCTG	5.12	5.06

Sequence	binding signal [1] [z-score]	binding signal (GST-Hu-p50) [z-score]
CCGATTAACATCAGGGAAATTCATGATGTTAATCGGGTCTTGATTCGCTTGACGCTGCTG	5.89	4.4
CCGATTAACATCAATTCCCAAGGTGATGTTAATCGGGTCTTGATTCGCTTGACGCTGCTG	2.02	2.13
CCGATTAACATCAGGGAATATAATGATGTTAATCGGGTCTTGATTCGCTTGACGCTGCTG	3.88	2.29
CCGATTAACATCACGGCTTTCCCTGATGTTAATCGGGTCTTGATTCGCTTGACGCTGCTG	3.48	2.19
CCGATTAACATCAGGGAAATAAATGATGTTAATCGGGTCTTGATTCGCTTGACGCTGCTG	4.6	3.23
CCGATTAACATCAAGGTAATCCCTGATGTTAATCGGGTCTTGATTCGCTTGACGCTGCTG	2.34	1.4
CCGATTAACATCAAAATTCCCAATGATGTTAATCGGGTCTTGATTCGCTTGACGCTGCTG	4.95	4.21
CCGATTAACATCAGGGGCGGGAATGATGTTAATCGGGTCTTGATTCGCTTGACGCTGCTG	3.18	2.9
CCGATTAACATCAGGAACCTCCCTGATGTTAATCGGGTCTTGATTCGCTTGACGCTGCTG	1.05	1.22
CCGATTAACATCAGGAAATTTCCTGATGTTAATCGGGTCTTGATTCGCTTGACGCTGCTG	2.16	2.5
CCGATTAACATCAGGGGAACACATGATGTTAATCGGGTCTTGATTCGCTTGACGCTGCTG	5.55	3.37
CCGATTAACATCAGAATAACCCCTGATGTTAATCGGGTCTTGATTCGCTTGACGCTGCTG	3.11	4.22
CCGATTAACATCACCCACGAGGGTGATGTTAATCGGGTCTTGATTCGCTTGACGCTGCTG	1.02	2.01
CCGATTAACATCAACGCCCCCCCTGATGTTAATCGGGTCTTGATTCGCTTGACGCTGCTG	4.55	4.25
CCGATTAACATCATTTCCCTTGATGATGTTAATCGGGTCTTGATTCGCTTGACGCTGCTG	3.44	2.51
CCGATTAACATCAACCACCCCCCTGATGTTAATCGGGTCTTGATTCGCTTGACGCTGCTG	3.31	4.14
CCGATTAACATCACGGGAAACCCTGATGTTAATCGGGTCTTGATTCGCTTGACGCTGCTG	3.35	2.62
CCGATTAACATCAAGGGATTTCCTGATGTTAATCGGGTCTTGATTCGCTTGACGCTGCTG	3.4	3.68
CCGATTAACATCAATATAGTCCCTGATGTTAATCGGGTCTTGATTCGCTTGACGCTGCTG	4.68	3.8
CCGATTAACATCACGGGAAGTCCTGATGTTAATCGGGTCTTGATTCGCTTGACGCTGCTG	1.71	1.59
CCGATTAACATCAGAATCTCCCATGATGTTAATCGGGTCTTGATTCGCTTGACGCTGCTG	1.67	2.18
CCGATTAACATCATGCGGGAAAATGATGTTAATCGGGTCTTGATTCGCTTGACGCTGCTG	4.76	2.69
CCGATTAACATCAGGGACACCCCTGATGTTAATCGGGTCTTGATTCGCTTGACGCTGCTG	3.24	4.03
